“And” between values parts separate entries of the source, which are not always exact repeats. Equal entries are not always repeated. This is part of a sample that, as a whole, favours compounds with a hit. Of some 83,000 tested, about 20% had one in any assay.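 Percent growth is the endpoint: 0 to 100 indicates growth inhibition (40 means 60% inhibition), 0 means no net growth, and negative values indicate cell death.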 The source made the active and inactive calls. The calls were made as follows: active = growth percent below 10; inactive = the rest.
tested on: HL-60(TB) leukemia; test: NCI-60 one-dose screen, 48 h (100 = growth as untreated, 0 = no growth, -100 = all killed); conditions: 10 µM unless noted

| Compound | growth |
| --- | --- |
| N#Cc1c(-c2ccc(C(F)(F)F)cc2)cc(NCC2CCS(=O)(=O)CC2)n2c1nc1ccccc12 | 88.5% (inactive) |
| N#Cc1c(Nc2ccccc2)nn2cc(-c3nc4ccccc4s3)c(N)nc12 | 100% (inactive) |
| S=C(S)NCCc1c[nH]c2ccccc12 | 91.4% (inactive) |
| O=c1c2cc(F)ccc2sc2c(NCCCNCCO)nc3ccc(Cl)cc3c12 | 45.4% (inactive) |
| Nc1c2ccccc2nc2ccccc12 | 21% (inactive) and 9.95% (active) and 47.7% (inactive) |
| COc1ccc(/C=C/c2nc(-c3n[nH]c(=O)n3-c3ccccc3)c3ccccc3n2)cc1 | 97.1% (inactive) |
| OC1CC2c3ccccc3C1c1ccccc12 (stereo not drawn) | 109% (inactive) |
| O=C1c2ccc3c4ccc5c6c(ccc(c7ccc(c2c37)C(=O)N1CCC[P+](c1ccccc1)(c1ccccc1)c1ccccc1)c64)C(=O)N(CCC[P+](c1ccccc1)(c1ccccc1)c1ccccc1)C5=O | 54.6% (inactive) |
| O=C(c1ccccc1)[C@H]1[C@@H]2CCCN2[C@]2(C(=O)Nc3ccc(F)cc32)[C@]12C(=O)Nc1ccccc12 | 68.3% (inactive) |
| CCOC(=O)C1=CN(C)C=C(C(=O)OCC)C1c1cc(Br)c(OCC)c(OC)c1 | 66.7% (inactive) |
| CCSc1nc(NC)c2cc(-c3ccc(C(F)(F)F)cc3)ccc2n1 | 98.3% (inactive) |
| CCCCCCN1C(=O)C2=C(c3ccc(Cl)cc3)Nc3c(c(C)nn3-c3ccccc3)C2c2ccccc21 (stereo not drawn) | 102% (inactive) |
| N#CCCN(NC(=O)OCc1ccccc1)C(=O)OCc1ccccc1 | 115% (inactive) |

Reference: PubChem BioAssay (NCI)
